Legend:
Assay in all cases: log2 ratio of Biotin-Ahx-Ub-VS probe labelling (fragment/DMSO); higher = less target engagement (more negative = stronger competition), active = hit call of the paper (q ≤ 0.05, log2 ratio ≤ -1)
Conditions in all cases: compound concentration: 200 uM; treatment time: 3 h
USP34 = USP34 (UniProt Q70CQ2)
Method in brief: (§1)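 The table lists average log2 ratios of fragment over vehicle, from an unpaired t-test on global-median-normalised Spectronaut label-free quantities. Proteins with ≥2 unique peptides were used. Samples were HEK293T lysate (495 µg) treated in triplicate with fragment at 200 µM or vehicle for 3 h, then with Biotin-Ahx-Ub-VS (0.5 µM final) for 1 h, with labelled DUBs NeutrAvidin-enriched and run by diaPASEF LC-MS/MS.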

USP36 = biological target: T1, USP36 (UniProt Q9P275)
T1 sequence (whole entry): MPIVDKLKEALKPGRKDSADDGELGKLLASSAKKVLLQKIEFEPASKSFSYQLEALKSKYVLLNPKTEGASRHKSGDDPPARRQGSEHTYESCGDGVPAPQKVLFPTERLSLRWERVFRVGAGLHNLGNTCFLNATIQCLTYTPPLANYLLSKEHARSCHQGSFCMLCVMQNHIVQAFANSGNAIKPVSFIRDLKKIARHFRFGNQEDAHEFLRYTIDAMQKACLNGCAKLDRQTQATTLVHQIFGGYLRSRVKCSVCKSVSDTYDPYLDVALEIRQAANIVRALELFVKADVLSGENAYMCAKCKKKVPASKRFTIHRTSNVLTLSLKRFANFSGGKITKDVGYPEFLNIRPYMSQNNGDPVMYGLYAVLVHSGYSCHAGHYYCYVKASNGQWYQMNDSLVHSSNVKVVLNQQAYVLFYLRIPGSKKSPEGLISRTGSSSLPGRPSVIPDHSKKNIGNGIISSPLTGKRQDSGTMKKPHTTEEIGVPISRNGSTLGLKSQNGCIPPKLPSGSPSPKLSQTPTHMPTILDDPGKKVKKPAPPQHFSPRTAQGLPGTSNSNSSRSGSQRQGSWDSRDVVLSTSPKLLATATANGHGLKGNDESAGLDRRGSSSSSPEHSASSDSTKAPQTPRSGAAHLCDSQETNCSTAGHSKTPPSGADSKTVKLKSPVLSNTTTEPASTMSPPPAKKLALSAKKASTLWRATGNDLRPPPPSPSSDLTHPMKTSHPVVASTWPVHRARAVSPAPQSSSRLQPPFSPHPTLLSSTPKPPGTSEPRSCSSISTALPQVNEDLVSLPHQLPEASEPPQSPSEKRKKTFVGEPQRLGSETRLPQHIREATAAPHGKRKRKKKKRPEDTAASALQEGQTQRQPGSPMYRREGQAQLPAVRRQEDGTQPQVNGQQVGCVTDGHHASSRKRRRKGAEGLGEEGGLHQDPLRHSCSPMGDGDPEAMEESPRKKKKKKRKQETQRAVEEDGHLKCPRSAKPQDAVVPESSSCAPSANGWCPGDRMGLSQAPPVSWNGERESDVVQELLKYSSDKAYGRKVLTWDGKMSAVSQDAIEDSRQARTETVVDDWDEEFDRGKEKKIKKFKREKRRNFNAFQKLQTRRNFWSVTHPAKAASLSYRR
Method in brief: as §1

USP38 = biological target: T2, USP38 (UniProt Q8NB14)
T2 sequence (whole entry): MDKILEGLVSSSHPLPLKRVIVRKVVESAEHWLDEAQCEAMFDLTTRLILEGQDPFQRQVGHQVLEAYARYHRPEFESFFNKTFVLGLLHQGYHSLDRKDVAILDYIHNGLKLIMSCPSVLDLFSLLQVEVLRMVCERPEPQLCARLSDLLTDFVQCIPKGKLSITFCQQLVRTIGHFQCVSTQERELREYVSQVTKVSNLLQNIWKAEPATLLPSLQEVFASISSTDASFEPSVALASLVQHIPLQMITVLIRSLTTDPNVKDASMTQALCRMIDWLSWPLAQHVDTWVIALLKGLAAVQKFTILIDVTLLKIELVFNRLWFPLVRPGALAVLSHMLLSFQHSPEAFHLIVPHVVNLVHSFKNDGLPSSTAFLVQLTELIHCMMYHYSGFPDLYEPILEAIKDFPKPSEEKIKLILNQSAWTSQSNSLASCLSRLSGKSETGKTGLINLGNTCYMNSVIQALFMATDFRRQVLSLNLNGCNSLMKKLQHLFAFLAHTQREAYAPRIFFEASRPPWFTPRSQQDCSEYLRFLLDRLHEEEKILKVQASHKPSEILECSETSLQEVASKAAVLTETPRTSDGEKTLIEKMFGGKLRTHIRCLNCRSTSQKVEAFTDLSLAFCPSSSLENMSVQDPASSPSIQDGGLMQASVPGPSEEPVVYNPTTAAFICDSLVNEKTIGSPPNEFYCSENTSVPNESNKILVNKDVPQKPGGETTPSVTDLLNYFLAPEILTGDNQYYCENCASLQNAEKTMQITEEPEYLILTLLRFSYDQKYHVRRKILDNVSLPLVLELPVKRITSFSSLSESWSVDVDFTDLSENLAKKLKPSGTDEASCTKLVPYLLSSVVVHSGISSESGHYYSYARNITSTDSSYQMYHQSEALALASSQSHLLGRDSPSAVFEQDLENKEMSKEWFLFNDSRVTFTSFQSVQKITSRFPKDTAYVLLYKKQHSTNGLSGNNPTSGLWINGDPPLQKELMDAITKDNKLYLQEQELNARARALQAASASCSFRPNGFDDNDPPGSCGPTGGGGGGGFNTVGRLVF
Method in brief: as §1

USP39 = biological target: T3, USP39 (UniProt Q53GS9)
T3 sequence (whole entry): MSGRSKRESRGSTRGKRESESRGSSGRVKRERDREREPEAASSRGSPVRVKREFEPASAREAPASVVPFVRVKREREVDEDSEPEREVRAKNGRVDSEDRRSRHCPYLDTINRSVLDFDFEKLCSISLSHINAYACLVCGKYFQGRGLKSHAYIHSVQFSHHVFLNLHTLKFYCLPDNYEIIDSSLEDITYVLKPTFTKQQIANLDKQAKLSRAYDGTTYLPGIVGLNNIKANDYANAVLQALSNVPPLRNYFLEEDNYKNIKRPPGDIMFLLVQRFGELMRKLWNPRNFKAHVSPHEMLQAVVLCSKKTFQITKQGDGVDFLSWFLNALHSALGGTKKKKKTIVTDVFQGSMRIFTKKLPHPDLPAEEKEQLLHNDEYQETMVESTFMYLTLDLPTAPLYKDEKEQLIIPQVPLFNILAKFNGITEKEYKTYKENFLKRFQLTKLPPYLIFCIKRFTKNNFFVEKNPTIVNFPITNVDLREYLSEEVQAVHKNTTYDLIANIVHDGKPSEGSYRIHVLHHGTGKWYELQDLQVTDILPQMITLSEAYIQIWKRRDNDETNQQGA
Method in brief: as §1

USP4 = biological target: T4, USP4 (UniProt Q13107)
T4 sequence (whole entry): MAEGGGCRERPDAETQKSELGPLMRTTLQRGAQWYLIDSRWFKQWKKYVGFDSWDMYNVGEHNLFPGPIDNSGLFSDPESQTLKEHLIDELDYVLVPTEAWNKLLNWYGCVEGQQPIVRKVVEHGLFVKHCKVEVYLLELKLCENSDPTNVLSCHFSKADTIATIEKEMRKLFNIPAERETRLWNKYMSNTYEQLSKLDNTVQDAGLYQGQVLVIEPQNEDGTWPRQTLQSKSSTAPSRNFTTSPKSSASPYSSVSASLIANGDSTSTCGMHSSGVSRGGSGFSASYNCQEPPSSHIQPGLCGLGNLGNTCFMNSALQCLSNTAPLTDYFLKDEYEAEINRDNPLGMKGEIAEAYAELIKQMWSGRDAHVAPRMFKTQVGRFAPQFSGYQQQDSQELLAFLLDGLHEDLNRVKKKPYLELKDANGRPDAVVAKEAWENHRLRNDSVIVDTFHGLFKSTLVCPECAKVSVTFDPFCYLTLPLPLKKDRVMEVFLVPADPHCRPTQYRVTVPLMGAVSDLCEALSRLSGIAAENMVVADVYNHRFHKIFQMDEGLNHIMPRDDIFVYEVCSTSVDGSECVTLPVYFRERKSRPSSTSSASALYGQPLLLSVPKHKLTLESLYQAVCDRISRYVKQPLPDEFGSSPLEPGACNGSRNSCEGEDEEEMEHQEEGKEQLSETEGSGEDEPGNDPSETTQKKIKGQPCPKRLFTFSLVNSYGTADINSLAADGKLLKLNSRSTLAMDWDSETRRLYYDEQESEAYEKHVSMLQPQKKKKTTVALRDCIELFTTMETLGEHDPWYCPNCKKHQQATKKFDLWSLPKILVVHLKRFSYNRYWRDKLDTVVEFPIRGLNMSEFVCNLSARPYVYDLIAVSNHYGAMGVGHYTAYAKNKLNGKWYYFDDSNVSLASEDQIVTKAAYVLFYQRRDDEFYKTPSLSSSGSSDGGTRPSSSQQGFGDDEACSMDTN
Method in brief: as §1

Measured: log2 ratio of Biotin-Ahx-Ub-VS probe labelling

Sequence of USP34 (Q70CQ2 whole entry, the tested form may be a part): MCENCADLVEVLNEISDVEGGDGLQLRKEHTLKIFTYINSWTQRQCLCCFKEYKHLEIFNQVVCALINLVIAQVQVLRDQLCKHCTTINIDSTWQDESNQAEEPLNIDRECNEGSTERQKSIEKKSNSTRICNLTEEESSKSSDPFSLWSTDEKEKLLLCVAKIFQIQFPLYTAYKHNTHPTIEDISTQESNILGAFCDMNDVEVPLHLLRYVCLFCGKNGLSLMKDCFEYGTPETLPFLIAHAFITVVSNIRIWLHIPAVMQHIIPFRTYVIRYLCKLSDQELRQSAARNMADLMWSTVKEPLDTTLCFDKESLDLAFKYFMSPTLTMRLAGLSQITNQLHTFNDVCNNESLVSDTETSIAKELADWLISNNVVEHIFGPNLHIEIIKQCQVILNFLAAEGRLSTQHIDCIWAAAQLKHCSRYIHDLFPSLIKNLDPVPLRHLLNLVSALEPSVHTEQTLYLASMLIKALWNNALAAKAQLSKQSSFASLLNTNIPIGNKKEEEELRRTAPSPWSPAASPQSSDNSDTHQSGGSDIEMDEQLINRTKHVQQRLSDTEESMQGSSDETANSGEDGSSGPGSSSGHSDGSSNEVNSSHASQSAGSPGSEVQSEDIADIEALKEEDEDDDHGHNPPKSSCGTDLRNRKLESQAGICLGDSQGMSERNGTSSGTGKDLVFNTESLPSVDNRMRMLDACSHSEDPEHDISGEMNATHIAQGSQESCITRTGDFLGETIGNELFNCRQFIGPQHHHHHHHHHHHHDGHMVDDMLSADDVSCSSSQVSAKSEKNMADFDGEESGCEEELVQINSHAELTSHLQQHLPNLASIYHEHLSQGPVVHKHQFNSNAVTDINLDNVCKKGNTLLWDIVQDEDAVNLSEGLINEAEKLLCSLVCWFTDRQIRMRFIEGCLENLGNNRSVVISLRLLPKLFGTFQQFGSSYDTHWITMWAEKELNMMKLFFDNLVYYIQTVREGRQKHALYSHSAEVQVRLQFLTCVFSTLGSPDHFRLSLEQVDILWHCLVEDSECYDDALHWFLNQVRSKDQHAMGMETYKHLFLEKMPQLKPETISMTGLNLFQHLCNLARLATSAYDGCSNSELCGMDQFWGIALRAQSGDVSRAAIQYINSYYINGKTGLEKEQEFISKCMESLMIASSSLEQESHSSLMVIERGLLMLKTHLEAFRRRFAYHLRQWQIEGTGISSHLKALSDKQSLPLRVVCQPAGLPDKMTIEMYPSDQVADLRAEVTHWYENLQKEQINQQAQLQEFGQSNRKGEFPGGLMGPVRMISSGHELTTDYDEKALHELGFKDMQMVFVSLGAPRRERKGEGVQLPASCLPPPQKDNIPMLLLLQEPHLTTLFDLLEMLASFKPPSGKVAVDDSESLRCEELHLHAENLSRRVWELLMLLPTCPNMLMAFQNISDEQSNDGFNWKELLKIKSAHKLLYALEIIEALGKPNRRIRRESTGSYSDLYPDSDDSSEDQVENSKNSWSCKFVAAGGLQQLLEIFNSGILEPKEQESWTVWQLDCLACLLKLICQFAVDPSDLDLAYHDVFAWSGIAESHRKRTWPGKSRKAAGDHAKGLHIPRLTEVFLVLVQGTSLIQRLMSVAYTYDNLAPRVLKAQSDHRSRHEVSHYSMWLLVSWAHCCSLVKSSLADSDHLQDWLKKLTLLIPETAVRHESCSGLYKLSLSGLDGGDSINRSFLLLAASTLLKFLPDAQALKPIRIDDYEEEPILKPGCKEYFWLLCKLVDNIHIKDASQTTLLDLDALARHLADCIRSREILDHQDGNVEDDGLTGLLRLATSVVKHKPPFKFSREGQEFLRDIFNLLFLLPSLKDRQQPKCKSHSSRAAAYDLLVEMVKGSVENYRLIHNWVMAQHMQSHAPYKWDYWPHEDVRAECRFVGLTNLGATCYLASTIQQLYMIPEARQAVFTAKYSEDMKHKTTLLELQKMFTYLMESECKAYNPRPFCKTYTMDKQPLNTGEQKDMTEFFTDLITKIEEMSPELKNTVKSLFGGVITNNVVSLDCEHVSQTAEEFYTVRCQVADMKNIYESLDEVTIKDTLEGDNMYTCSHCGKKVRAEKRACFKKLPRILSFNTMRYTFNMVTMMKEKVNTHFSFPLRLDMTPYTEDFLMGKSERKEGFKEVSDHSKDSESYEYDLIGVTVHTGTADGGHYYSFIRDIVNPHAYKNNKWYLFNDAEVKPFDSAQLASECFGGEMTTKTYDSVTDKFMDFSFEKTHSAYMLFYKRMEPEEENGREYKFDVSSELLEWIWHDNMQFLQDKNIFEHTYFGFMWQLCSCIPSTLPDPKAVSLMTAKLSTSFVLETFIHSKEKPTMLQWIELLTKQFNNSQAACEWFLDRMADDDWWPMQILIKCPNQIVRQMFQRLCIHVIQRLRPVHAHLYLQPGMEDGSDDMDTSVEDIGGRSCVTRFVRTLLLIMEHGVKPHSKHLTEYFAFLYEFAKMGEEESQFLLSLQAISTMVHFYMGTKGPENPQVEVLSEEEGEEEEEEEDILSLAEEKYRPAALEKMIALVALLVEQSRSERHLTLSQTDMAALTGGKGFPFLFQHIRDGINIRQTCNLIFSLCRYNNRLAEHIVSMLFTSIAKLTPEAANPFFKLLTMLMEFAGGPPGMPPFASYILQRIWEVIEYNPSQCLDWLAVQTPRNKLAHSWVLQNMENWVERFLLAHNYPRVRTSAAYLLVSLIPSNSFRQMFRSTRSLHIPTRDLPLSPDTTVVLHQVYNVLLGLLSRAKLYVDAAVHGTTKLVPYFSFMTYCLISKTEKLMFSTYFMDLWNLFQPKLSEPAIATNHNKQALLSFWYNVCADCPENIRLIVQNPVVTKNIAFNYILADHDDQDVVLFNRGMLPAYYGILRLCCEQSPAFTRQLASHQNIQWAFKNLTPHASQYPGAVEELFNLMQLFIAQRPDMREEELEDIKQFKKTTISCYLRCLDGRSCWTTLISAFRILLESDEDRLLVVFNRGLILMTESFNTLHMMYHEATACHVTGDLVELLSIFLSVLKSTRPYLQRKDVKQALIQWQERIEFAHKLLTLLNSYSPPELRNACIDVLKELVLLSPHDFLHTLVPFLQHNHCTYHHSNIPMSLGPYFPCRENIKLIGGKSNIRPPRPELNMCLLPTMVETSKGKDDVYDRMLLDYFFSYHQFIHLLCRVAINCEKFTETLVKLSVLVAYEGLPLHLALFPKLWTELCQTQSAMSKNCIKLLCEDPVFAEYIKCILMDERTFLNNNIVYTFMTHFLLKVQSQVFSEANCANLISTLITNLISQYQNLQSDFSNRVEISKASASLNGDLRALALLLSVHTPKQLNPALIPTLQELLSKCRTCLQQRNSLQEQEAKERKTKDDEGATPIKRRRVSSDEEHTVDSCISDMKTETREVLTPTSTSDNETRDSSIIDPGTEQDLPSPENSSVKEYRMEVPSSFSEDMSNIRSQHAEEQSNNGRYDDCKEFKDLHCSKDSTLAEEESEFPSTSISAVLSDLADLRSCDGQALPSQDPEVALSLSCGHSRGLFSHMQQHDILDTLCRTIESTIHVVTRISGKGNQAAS

O=C(CCl)NC1(c2ccc3c(c2)OCCO3)CCCC1
inactive: USP34 -0.146 | USP36 -0.197 | USP38 -0.013 | USP39 0.277 | USP4 -0.0625

Source: the supplement of paper PMC11732987, “Enantioselective OTUD7B fragment discovery through chemoproteomics screening and high-throughput optimisation” (Communications Chemistry, 2025)
